{"source": "paper PMC7862700", "about": "“An all-to-all approach to the identification of sequence-specific readers for epigenetic DNA modifications on cytosine”", "assay_in_all_cases": "DAPPL (digital affinity profiling via proximity ligation, sequencing); 10 mM Tris-HCl pH 7.5, 50 mM NaCl, 1 mM DTT, 4% glycerol, room temperature, 30 min; GST-TFs on glutathione beads, 16-mer random dsDNA library, 0.1% formaldehyde crosslink after washing; high values mean tight binding", "details_in_all_cases": "protein: recombinant; tags: N-terminal GST; dsDNA, one strand shown", "key": {"FLI1": {"biological_target": "T1, FLI1 (Homo sapiens, UniProt Q01543 1-452)", "T1 sequence": "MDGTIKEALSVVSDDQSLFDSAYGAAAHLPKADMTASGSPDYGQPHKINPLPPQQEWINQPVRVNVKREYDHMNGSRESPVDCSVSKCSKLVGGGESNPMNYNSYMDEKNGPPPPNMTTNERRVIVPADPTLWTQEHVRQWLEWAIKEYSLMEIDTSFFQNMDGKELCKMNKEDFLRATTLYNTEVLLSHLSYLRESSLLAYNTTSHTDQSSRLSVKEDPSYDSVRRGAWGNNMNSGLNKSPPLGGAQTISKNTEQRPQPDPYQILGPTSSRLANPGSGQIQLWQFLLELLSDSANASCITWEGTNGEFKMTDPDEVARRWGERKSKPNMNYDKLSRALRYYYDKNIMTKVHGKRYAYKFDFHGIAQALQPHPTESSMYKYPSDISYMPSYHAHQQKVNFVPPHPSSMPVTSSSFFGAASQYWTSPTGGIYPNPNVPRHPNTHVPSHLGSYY", "in_short": "(§1)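 Beads coated with glutathione captured GST-fused human transcription factors that had been expressed in yeast, and the factors were then given DNA barcodes and pooled with a tag-only sample. The pools were incubated with 200 nmole of a random double-stranded 16-mer DNA library in Tris/NaCl/DTT/glycerol buffer for 30 min at room temperature, washed, crosslinked with 0.1% formaldehyde and proximity-ligated with BsaI/T4 ligase at 37 °C for 1 h. PCR amplification and Illumina NextSeq500 sequencing came last. Binding signal is each hexamer's read frequency for a factor divided by its frequency for the tag-only sample.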"}, "ELK1": {"biological_target": "T2, ELK1 (Homo sapiens, UniProt P19419 1-428)", "T2 sequence": "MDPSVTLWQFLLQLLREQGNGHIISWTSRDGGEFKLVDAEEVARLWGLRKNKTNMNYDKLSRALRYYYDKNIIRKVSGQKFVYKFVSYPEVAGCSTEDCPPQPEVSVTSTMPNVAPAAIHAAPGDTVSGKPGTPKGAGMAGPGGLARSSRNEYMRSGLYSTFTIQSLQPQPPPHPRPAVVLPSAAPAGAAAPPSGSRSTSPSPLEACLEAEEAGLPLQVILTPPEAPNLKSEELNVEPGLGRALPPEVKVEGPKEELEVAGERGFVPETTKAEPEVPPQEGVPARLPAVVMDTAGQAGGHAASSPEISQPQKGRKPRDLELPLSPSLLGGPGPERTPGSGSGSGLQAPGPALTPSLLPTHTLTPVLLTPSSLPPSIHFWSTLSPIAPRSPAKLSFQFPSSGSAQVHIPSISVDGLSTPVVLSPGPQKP", "in_short": "as §1"}, "GABPA": {"biological_target": "T3, GABPA (Homo sapiens, UniProt Q06546 1-454)", "T3 sequence": "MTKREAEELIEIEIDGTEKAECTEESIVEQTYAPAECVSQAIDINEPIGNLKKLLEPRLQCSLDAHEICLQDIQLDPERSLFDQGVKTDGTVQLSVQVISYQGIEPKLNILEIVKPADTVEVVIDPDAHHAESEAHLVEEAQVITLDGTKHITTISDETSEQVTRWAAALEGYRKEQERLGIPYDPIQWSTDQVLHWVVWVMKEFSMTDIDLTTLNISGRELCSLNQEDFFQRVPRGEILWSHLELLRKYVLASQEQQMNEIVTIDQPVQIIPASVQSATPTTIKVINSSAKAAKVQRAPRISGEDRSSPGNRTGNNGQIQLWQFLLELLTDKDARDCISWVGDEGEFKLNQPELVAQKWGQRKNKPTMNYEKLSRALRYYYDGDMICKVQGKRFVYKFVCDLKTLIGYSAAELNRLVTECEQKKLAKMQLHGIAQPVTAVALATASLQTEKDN", "in_short": "as §1"}, "ERG": {"biological_target": "T4, ERG (Homo sapiens, UniProt P11308 1-479)", "T4 sequence": "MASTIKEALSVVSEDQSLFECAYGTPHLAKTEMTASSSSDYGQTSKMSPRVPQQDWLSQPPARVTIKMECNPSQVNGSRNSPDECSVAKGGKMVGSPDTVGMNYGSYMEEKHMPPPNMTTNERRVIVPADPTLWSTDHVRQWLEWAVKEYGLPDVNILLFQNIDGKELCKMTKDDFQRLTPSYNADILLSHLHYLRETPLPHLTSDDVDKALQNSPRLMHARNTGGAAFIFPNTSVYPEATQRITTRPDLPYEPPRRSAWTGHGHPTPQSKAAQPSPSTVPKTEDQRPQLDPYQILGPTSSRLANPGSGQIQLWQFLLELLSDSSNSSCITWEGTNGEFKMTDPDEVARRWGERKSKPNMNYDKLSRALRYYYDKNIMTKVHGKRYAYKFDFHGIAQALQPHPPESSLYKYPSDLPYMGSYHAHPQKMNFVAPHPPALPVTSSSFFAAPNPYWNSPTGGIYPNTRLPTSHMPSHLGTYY", "in_short": "as §1"}, "ELF1": {"biological_target": "ELF1 (Homo sapiens, UniProt P32519 1-619)", "sequence (P32519 whole entry)": "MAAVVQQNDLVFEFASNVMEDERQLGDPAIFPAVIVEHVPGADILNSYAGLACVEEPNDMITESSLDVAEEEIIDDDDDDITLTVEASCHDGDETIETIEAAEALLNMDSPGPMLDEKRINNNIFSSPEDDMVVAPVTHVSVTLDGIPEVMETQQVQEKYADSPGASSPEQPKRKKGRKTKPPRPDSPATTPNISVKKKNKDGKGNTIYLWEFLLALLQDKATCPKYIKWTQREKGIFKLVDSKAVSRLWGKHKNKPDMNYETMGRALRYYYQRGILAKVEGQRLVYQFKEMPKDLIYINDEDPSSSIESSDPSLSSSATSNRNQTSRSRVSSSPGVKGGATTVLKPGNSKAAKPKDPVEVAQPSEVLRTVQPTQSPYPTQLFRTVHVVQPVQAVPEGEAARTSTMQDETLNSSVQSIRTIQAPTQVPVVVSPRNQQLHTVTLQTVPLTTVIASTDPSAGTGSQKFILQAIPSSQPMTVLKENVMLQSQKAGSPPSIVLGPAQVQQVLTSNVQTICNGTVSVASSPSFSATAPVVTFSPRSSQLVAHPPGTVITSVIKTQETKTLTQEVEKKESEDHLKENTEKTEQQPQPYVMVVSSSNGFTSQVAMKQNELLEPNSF", "in_short": "as §1"}, "EHF": {"biological_target": "T5, EHF (Homo sapiens, UniProt Q9NZC4 1-300)", "T5 sequence": "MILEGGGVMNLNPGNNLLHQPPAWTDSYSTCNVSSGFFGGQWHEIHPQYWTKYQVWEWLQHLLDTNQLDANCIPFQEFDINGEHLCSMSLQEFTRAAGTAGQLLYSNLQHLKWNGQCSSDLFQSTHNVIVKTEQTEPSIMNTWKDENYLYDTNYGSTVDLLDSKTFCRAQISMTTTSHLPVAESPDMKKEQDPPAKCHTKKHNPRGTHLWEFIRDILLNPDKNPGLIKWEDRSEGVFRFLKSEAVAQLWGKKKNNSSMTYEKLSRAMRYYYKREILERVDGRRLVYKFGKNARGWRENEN", "in_short": "as §1"}, "SPI1": {"biological_target": "SPI1 (Homo sapiens, UniProt P17947 1-270)", "in_short": "as §1"}, "SPIB": {"biological_target": "SPIB (Homo sapiens, UniProt Q01892 1-262)", "sequence (Q01892 whole entry)": "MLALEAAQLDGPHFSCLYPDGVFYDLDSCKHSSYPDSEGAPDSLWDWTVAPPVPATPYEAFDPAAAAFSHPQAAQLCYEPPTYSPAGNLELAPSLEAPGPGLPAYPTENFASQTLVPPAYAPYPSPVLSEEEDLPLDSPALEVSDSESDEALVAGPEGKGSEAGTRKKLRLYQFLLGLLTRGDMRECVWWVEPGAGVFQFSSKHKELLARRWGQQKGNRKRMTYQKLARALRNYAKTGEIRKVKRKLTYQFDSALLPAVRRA", "in_short": "as §1"}, "ELK3": {"biological_target": "T6, ELK3 (Homo sapiens, UniProt P41970 1-407)", "T6 sequence": "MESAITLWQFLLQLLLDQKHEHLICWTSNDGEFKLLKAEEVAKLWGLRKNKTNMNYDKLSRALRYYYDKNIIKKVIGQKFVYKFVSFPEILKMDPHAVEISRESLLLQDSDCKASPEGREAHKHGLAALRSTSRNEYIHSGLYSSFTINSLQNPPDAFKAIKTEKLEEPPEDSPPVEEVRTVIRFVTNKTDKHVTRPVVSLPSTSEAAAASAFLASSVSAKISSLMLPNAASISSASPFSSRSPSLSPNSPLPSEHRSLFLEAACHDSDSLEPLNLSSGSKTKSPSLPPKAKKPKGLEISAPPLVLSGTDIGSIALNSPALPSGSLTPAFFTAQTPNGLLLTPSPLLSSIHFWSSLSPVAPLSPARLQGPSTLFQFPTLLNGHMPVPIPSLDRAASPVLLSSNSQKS", "in_short": "as §1"}, "FEV": {"biological_target": "T7, FEV (Homo sapiens, UniProt Q99581 1-238)", "T7 sequence": "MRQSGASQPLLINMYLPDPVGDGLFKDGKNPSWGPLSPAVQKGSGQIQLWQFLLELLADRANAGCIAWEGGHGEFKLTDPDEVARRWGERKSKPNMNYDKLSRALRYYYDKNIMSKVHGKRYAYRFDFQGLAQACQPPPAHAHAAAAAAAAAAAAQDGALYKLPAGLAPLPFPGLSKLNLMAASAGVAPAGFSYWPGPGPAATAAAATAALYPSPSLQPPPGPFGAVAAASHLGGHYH", "in_short": "as §1"}, "ETV5": {"biological_target": "ETV5 (Homo sapiens, UniProt P41161 1-510)", "sequence (P41161 whole entry)": "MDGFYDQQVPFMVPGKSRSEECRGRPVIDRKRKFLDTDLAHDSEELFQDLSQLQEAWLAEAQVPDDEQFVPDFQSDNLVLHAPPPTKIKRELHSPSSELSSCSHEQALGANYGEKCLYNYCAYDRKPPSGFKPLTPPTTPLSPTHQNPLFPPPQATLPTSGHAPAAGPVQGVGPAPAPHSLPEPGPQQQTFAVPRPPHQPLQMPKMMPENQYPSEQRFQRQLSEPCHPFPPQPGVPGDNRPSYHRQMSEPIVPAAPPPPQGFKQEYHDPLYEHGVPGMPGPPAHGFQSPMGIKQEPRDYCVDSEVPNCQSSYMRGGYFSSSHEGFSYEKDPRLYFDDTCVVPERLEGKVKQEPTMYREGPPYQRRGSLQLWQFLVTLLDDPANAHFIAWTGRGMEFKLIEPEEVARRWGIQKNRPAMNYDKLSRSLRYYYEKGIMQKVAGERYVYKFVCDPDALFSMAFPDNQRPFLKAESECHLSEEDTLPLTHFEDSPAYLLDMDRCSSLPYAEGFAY", "in_short": "as §1"}, "SPIC": {"biological_target": "T8, SPIC (Homo sapiens, UniProt Q8N5J4 1-248)", "T8 sequence": "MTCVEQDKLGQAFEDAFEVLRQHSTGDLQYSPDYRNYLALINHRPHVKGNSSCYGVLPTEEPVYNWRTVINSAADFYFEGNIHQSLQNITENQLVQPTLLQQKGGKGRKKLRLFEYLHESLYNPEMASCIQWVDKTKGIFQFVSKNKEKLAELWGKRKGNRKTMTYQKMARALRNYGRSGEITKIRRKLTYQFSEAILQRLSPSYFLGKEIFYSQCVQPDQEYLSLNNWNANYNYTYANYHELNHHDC", "in_short": "as §1"}, "ELF4": {"biological_target": "ELF4 (Homo sapiens, UniProt Q99607 1-663)", "sequence (Q99607 whole entry)": "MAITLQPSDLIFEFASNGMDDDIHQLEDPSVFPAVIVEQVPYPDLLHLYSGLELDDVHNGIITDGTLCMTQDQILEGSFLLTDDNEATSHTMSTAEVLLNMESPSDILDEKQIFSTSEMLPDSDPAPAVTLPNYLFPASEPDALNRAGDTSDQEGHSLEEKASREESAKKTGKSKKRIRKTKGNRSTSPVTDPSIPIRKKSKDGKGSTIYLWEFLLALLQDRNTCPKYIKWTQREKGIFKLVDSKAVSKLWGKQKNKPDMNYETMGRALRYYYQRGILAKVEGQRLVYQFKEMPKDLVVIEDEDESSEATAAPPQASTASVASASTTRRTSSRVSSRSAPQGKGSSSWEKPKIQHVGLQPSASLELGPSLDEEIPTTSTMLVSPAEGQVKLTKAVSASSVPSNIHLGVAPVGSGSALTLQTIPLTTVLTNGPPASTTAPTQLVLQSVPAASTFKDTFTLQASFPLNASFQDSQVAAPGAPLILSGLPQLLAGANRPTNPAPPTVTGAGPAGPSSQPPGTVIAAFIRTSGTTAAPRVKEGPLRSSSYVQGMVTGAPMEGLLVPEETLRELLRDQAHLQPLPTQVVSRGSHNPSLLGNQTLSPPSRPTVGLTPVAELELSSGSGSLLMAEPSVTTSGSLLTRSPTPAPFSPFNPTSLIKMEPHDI", "in_short": "as §1"}, "ELK4": {"biological_target": "T9, ELK4 (Homo sapiens, UniProt P28324-2 1-405)", "T9 sequence": "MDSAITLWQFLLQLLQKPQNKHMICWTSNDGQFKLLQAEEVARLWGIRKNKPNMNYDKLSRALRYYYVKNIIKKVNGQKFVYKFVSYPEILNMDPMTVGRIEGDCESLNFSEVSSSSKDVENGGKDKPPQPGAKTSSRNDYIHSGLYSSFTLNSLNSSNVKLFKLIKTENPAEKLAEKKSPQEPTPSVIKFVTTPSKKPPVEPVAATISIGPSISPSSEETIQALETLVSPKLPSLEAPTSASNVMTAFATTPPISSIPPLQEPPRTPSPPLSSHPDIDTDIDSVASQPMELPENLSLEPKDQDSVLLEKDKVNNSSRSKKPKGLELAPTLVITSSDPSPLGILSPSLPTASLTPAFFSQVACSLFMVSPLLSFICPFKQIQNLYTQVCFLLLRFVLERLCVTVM", "in_short": "as §1"}, "ETV2": {"biological_target": "T10, ETV2 (Homo sapiens, UniProt O00321 1-342)", "T10 sequence": "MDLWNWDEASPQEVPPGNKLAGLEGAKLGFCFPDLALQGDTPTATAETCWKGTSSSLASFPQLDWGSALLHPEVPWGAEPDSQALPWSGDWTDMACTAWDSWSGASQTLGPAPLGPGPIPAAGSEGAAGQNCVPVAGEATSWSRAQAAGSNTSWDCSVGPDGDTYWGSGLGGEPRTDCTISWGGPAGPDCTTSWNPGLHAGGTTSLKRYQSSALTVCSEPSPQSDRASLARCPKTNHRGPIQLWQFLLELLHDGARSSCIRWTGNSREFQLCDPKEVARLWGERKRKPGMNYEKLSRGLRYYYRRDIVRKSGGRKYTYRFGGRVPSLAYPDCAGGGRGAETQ", "in_short": "as §1"}, "CRX": {"biological_target": "CRX (Homo sapiens, UniProt O43186 1-299)", "sequence (O43186 whole entry)": "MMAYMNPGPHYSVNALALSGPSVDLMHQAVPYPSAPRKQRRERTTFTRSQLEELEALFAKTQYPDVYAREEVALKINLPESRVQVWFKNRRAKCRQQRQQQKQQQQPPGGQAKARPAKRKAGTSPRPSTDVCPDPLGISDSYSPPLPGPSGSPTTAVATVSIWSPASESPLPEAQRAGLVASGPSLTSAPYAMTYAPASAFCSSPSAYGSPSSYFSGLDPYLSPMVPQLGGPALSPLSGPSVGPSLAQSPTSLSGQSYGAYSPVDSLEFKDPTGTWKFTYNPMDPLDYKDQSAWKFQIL", "in_short": "as §1"}, "ETV1": {"biological_target": "ETV1 (Homo sapiens, UniProt P50549 1-477)", "sequence (P50549 whole entry)": "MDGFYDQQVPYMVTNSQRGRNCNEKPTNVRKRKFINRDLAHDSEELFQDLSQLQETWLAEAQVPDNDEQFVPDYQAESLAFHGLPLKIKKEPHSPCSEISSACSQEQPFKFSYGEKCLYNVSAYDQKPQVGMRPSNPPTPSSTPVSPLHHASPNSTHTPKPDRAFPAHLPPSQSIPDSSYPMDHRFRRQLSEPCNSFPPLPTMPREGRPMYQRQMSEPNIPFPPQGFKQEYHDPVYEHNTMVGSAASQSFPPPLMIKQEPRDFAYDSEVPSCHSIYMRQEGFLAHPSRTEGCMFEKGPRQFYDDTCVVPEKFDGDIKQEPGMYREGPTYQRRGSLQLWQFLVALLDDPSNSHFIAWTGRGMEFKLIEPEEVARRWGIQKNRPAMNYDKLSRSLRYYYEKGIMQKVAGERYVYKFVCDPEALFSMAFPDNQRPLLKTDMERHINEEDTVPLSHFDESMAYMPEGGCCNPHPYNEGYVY", "in_short": "as §1"}}, "data": [{"sequence": "CCGTAT", "values": [{"measurement": "binding signal", "setting": "FLI1", "result": "1.22 fold enrichment (6-mer frequency, TF over GST control)"}, {"measurement": "binding signal", "setting": "ELK1", "result": "1.36 fold enrichment (6-mer frequency, TF over GST control)"}, {"measurement": "binding signal", "setting": "GABPA", "result": "1.31 fold enrichment (6-mer frequency, TF over GST control)"}, {"measurement": "binding signal", "setting": "ERG", "result": "1.2 fold enrichment (6-mer frequency, TF over GST control)"}, {"measurement": "binding signal", "setting": "ELF1", "result": "1.26 fold enrichment (6-mer frequency, TF over GST control)"}, {"measurement": "binding signal", "setting": "EHF", "result": "1.14 fold enrichment (6-mer frequency, TF over GST control)"}, {"measurement": "binding signal", "setting": "SPI1", "result": "1.26 fold enrichment (6-mer frequency, TF over GST control)"}, {"measurement": "binding signal", "setting": "SPIB", "result": "1.31 fold enrichment (6-mer frequency, TF over GST control)"}, {"measurement": "binding signal", "setting": "ELK3", "result": "1.32 fold enrichment (6-mer frequency, TF over GST control)"}, {"measurement": "binding signal", "setting": "FEV", "result": "1.14 fold enrichment (6-mer frequency, TF over GST control)"}, {"measurement": "binding signal", "setting": "ETV5", "result": "1.23 fold enrichment (6-mer frequency, TF over GST control)"}, {"measurement": "binding signal", "setting": "SPIC", "result": "1.29 fold enrichment (6-mer frequency, TF over GST control)"}, {"measurement": "binding signal", "setting": "ELF4", "result": "1.17 fold enrichment (6-mer frequency, TF over GST control)"}, {"measurement": "binding signal", "setting": "ELK4", "result": "1.27 fold enrichment (6-mer frequency, TF over GST control)"}, {"measurement": "binding signal", "setting": "ETV2", "result": "1.34 fold enrichment (6-mer frequency, TF over GST control)"}, {"measurement": "binding signal", "setting": "CRX", "result": "1 fold enrichment (6-mer frequency, TF over GST control)"}, {"measurement": "binding signal", "setting": "ETV1", "result": "1.19 fold enrichment (6-mer frequency, TF over GST control)"}]}]}
